High-throughput results deposited in PubChem BioAssay by The Scripps Research Institute Molecular Screening Center.
TEAD-YAP inh: TEAD-YAP interaction inhibition. HEK-TIYL cells, TEAD-Gal4/YAP UAS-luciferase luminescence. inhibition, % at 9.12 µM. AID 1259422. hit rate 1.4% among 640,000; in the data active = inhibition above about 32%
MITF primary: blocks human microphthalmia-associated transcription factor; inhibition, % at 2.6 µM; AlphaScreen MITF homodimerization, bead proximity signal; O75030; hit rate 0.91% among 650,000; in the data active = inhibition above about 50%
Target sequence (O75030 whole entry, looked up): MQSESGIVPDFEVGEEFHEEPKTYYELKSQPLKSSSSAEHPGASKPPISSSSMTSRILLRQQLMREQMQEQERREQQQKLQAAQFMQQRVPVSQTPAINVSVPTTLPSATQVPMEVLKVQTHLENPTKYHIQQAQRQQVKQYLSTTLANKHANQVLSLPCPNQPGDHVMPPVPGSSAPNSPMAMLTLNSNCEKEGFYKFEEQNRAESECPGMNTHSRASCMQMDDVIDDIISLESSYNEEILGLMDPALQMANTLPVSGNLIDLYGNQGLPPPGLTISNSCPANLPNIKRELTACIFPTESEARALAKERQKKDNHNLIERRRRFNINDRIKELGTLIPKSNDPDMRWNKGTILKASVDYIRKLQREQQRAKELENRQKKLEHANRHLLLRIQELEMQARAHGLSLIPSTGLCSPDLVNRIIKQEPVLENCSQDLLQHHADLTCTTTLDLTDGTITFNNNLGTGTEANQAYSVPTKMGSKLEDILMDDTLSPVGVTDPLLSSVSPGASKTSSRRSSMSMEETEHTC
GPR151 ag: human GPR151 activation. Q8TDV0. activation, % at 11.2 µM. hit rate 1% among 650,000. PathHunter beta-arrestin GPR151 cells, luminescence; in the data active = activation above about 4.9%
FBW7 act: human FBW7 E3 ligase activation, primary screen; AID 1259310; normalized activity (activation), % at 26.1 µM; hit rate 0.13% among 650,000; Q969H0; AlphaScreen FBW7–phospho-cyclin E peptide binding, activator screen; in the data active = normalized activity above about 1.9%;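 also: purified mutant Fbw7 with reduced substrate affinity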
Hits are given with their value; 0 = inactive. Hits are enriched below; roughly 3.5% of the tested compounds scored in any of these assays.

SMILES | TEAD-YAP inh | MITF primary | GPR151 ag | FBW7 act
COc1ccc(/C=C2\SC(=O)N(CCCC(=O)Nc3ccc(C(=O)O)cc3)C2=O)cc1 | 87.6 | 0 | 0 | 0
Oc1ccc(/C=N/NC(=S)Nc2cccnc2)c(O)c1O | 0 | 84 | 0 | 0
Cc1ccccc1-n1c(=S)sc2c(=O)n(-c3ccccc3)c(SCC(=O)c3ccccc3)nc21 | 0 | 0 | 0 | 0
COc1ccc(OC)c(/C=C2N=C(/C=C/c3cccc(Cl)c3Cl)OC\2=O)c1 | 0 | 0 | 0 | 0
Cc1cc(-c2nnco2)c(C)n1-c1ccccc1 | 0 | 0 | 0 | 0
Cc1cc(NC2CCCCC2)nc(NCc2ccccc2)n1 | 42.9 | 0 | 0 | 0
C/C(=C/C(=O)ONC(=O)c1ccc([N+](=O)[O-])cc1)NN(C)c1ccccc1 | 0 | 0 | 0 | 0
Cc1ccc(C(=O)NC(C)Cc2cccs2)c(C)c1 (stereo not drawn) | 88 | 0 | 0 | 0
Cc1ccccc1C1NC(=S)NC2=C1C(=O)CC(C)(C)C2 (stereo not drawn) | 0 | 0 | 0 | 0
COc1ccc(Nc2cc(-c3cncc(-c4ccc(OC)cc4)c3)nc(C)n2)cc1 | 0 | 0 | 0 | 0
Cn1cc(-c2ccc3cnc(Nc4ccc(-n5ccnc5)cc4)nc3c2)cn1 | 72 | 0 | 0 | 0
CCOC(=O)Nc1ccc(S(=O)(=O)N2CCN(CC)CC2)cc1 | 0 | 0 | 0 | 0
CC1=NN(c2ccccc2)C(=O)C1N=Nc1cccc(O)c1 (stereo not drawn) | 49 | 0 | 0 | 0
CC(C)NC(=O)N1CCCC(c2nc(-c3ccc4c(c3)OCO4)c3ccccn23)C1 (stereo not drawn) | 0 | 0 | 0 | 0
CCc1ccc2oc(-c3cc(NC(=O)c4cccc(C)c4)ccc3O)nc2c1 | 0 | 0 | 0 | 0
COc1cc(Cn2c(-c3nonc3N)nc3ccccc32)ccc1C | 51 | 0 | 0 | 0
CCOC(=O)C(CC)/C(C)=N\NC(=O)c1ccccc1O (stereo not drawn) | 59 | 0 | 0 | 0
COC(=O)c1ccc2nc(-c3cccc(N)c3)cn2c1 | 78 | 0 | 0 | 0
COc1ccc(C)cc1S(=O)(=O)N1CCC(C(=O)Nc2ccc3c(c2)OCO3)CC1 | 0 | 0 | 0 | 0
Cc1ccc(NC(=O)CSc2ncn[nH]2)cc1 | 0 | 0 | 0 | 0
Cc1ccc(Cn2c(-c3nonc3N)nc3ccccc32)cc1 | 0 | 0 | 0 | 0
CCOC(=O)C1CCCCN1C(=O)c1sc2ncnc(N3CCN(c4ccccn4)CC3)c2c1C (stereo not drawn) | 0 | 0 | 0 | 0
Cc1ccccc1/C=C1\SC(=S)N(CCCC(=O)O)C1=O | 45.3 | 0 | 0 | 0
Cc1ccc(CNC(=O)CSc2nc(NC3CCCCC3)c3ccccc3n2)cc1 | 0 | 0 | 0 | 0
CC1(CCC(=O)N2CCC(n3nccc3NC(=O)CCOc3ccccc3)CC2)CC1 | 0 | 0 | 0 | 0
SMILES | TEAD-YAP inh | MITF primary | GPR151 ag | FBW7 act
O=C(CSc1ncccc1C(=O)O)c1ccc2ccccc2c1 | 0 | 0 | 0 | 0
Cc1cccc(C(C)(C)C)c1OCCOCCN1CCOCC1 | 0 | 0 | 0 | 0
Cc1[nH]ncc1-c1ccc2nc(C3COc4ccccc4C3)[nH]c(=O)c2c1 (stereo not drawn) | 50 | 0 | 0 | 0
Cc1c(/C=C2/N=C(c3ccc(Br)cc3)OC2=O)cc(C#N)n1C | 0 | 0 | 0 | 0
O=C(O)C(=O)/C(=C\c1ccsc1)c1ccc2ccccc2n1 | 45 | 0 | 0 | 0
O=C(CCCc1ccccc1)Nc1ccc(O)cc1C(=O)O | 0 | 0 | 0 | 0
CC(=O)N(/N=C1\Sc2ccccc2C1=O)c1ccccc1Cl | 90.9 | 0 | 0 | 0
Cc1ccc2sc(-c3ccc(NC(=O)/C=C\C(=O)O)cc3)nc2c1 | 90 | 0 | 0 | 0
Cc1cccc(-n2c(N)cc(=O)[nH]c2=O)c1 | 0 | 0 | 0 | 0
O=C(CSc1nnnn1-c1cccc(F)c1)c1ccc2c(c1)OCCO2 | 78.2 | 0 | 0 | 0
CCCOc1ccc(C(Nc2ccccn2)c2ccc3cccnc3c2O)cc1 (stereo not drawn) | 0 | 0 | 0 | 0
CCOC(=O)c1cccc(Nc2cc(C)nc3c(C)cc(C)cc23)c1 | 0 | 0 | 0 | 0
O=C(Cc1ccc(F)cc1)Nc1ccc(Nc2cc(-n3ccnc3)ncn2)cc1 | 0 | 0 | 0 | 0
O=C1C2C3CCC(O3)C2C(=O)N1c1cccc([N+](=O)[O-])c1 (stereo not drawn) | 0 | 0 | 0 | 0
C/C(CC(=O)Nc1ccc2c(c1)OCCO2)=N\NC(=O)c1ccc(O)c(O)c1 | 0 | 0 | 0 | 0
O=C(CNc1ccc2ccccc2c1)N/N=C/c1ccc(O)cc1O | 39.9 | 0 | 0 | 0
CCc1cc2cc3c(cc2nc1SCC(=O)NC(C)(C)C)OCO3 | 38.0 | 0 | 0 | 0
Cc1cc(C)c(NC(=O)CC2Sc3ccccc3NC2=O)c(Cl)c1 (stereo not drawn) | 37.1 | 0 | 0 | 0
COc1ccc(CNc2c(-c3ccc(O)cc3O)nc3cnccn23)cc1 | 65 | 0 | 0 | 0
Fc1ccc(Nc2nccc(-c3cncc(N4CCOCC4)c3)n2)cc1 | 68 | 0 | 0 | 0
O=C1NC(=S)S/C1=C\c1ccc(I)o1 | 0 | 0 | 0 | 0
COc1ccc(-c2ccc(NCCCN(C)C)nc2)cc1 | 0 | 0 | 0 | 0
CCOC(=O)c1sc(Nc2ccc(Cl)c(Cl)c2)nc1C | 0 | 0 | 0 | 0
CCc1c(C(=O)c2ccccc2)oc2ccc3c(C)cc(=O)oc3c12 | 41.3 | 0 | 0 | 0
CCc1ccc(-n2c(SCC3COc4ccccc4O3)nc3[nH]ncc3c2=O)cc1 (stereo not drawn) | 0 | 0 | 0 | 0
SMILES | TEAD-YAP inh | MITF primary | GPR151 ag | FBW7 act
COc1ccc(NC(=O)C(=O)N/N=C/c2ccc(O)c(OC)c2)cc1 | 0 | 0 | 0 | 25
Cc1ccc2[nH]c(C)c(CCNS(=O)(=O)c3cc([N+](=O)[O-])ccc3C)c2c1 | 0 | 0 | 0 | 0
COc1ccc(Nc2nc(N3CCCC3)c3ccccc3n2)cc1 | 37 | 0 | 0 | 0
CCCCc1ccc(C(=O)Nc2cnc3ccccc3c2)cc1 | 40 | 0 | 0 | 0
Cc1ccc(C(=O)N(Cc2cccc(F)c2)C2CCS(=O)(=O)C2)cc1 (stereo not drawn) | 0 | 0 | 0 | 0
C/C(=N\NC(=O)c1cc(C)nc2ccccc12)c1ccco1 | 44.7 | 0 | 0 | 0
CC1(c2cccc(Cc3cccc(C4(C)CCCCC4)c3O)c2O)CCCCC1 | 0 | 0 | 0 | 0
Cc1ccc(C(=O)Nc2nnc(SCC(=O)NCC3CCCO3)s2)cc1 (stereo not drawn) | 42 | 0 | 0 | 0
CCOc1ccc(N(CC)S(=O)(=O)c2ccc3c(c2)oc(=O)n3C)cc1 | 48 | 0 | 0 | 0
C[C@@H]1C[C@@H]2O[C@H]2C=CC=CC(=O)Cc2c(Cl)c(O)cc(O)c2C(=O)O1 | 52 | 0 | 0 | 0
Cc1cccc(C2(c3cccc(C)c3)CC2C(=O)NCc2ccco2)c1 (stereo not drawn) | 0 | 0 | 0 | 0
